# Experimental data: PubChem BioAssay (NCATS)
# Records with an inconclusive call do not appear. A call without a number means that no potency is given here. Calls of active or inactive are those of the source. Unless noted, calls follow the shape of the dose curve; as a rule, active = well fitted curve in either direction with a large enough effect (not every such curve was filed as active); inconclusive = small, poorly fitted or top-dose-only effect, or another doubt; inactive = flat fitted curve, though single readings scatter.
# Tests used:
# [1] = AP1 Signaling Pathway (AID 357);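 also: ME-180 reporter cells stimulated with EGF at its EC50 level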
# Procedure, shortened: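 Beta-lactamase reporter under AP-1 response element, ME-180 background. Stimulus: EC50 EGF. Compound exposure 5 h, 37 °C. Detection: CCF4, 2.5 h RT, 460/530 nm. Values: AC50 from titration.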
# [2] = target: Cytochrome P450 1A2 (Homo sapiens) (UniProt P05177); experiment: p450-cyp1a2 (AID 410; calls by dose curve)
# Procedure, shortened: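 Inhibition was calculated relative to 57 uM furafylline (full inhibition). The reaction used human CYP1A2 at 20nM with Luciferin-ME at its Km, 100uM, driven by an NADPH-regenerating system for 60 min at room temperature.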
# [3] = NFAT Signaling Pathway (AID 444); details: Jurkat NFAT-bla M1, carbachol, beta-lactamase ratio, 5 h; at 17.2 µM (top of the series) unless noted;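 also: carbachol stimulus at about its EC50 of 1 µM final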
# Procedure, shortened: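 Jurkat cells with NFAT-driven β-lactamase reporter and co-expressed M1 receptor, stimulated with carbachol (final 1 uM, ~EC50), compound titration, 5 h at 37 °C. CCF4 loaded 1 h at RT; 460/530 nm ratio gave %activity and AC50.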
# [4] = Stat Signaling Pathway (AID 446);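 also: ME-180 cervical cancer cells given 40 pM IL-6 alongside compound; SIE-controlled beta-lactamase reporter measured as 460/530 nm FRET emission ratio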
# Procedure, shortened: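 Screening format detects activators and inhibitors alike: ME-180 SIE-bla cells stimulated at 40 pM IL-6 for 5 hrs with compound, then dual-emission beta-lactamase read at 405 nm excitation.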
# [5] = target: Mitogen-activated protein kinase 10 (Mus musculus) (UniProt Q61831); experiment: JNK3 AlphaScreen Assay (AID 530);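 also: kinase came from lysate of stimulated human HepG2 cells; signal reports phosphorylation of biotinylated GST-cJun 1-79 at Ser73 with 10 µM ATP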
# Procedure, shortened: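 qHTS format: compounds tested as titrations against IL-1beta/TNF-alpha-activated HepG2 lysate JNK3 with biotin-GST-cJun substrate and 10 uM ATP at room temperature. Loss of anti-phospho-cJun AlphaScreen signal indicates inhibition.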
# [6] = target: 3',5'-cyclic-AMP phosphodiesterase 4B (Homo sapiens) (UniProt Q07343); experiment: qHTS Assay for Inhibitors of PDE-IV (AID 607; active = well fitted activation curve with a large enough effect in the main read-out, with a control signal flat, not every such curve was filed as active)
# Procedure, shortened: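 The readout is membrane depolarisation from a cAMP-sensing CNG channel, detected with a potential dye at ex 535/em 590. Cells were HEK293-derived (endogenous PDE-IV) at 1000 cells/well, titrated up to 22.9 uM final.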
# [7] = qHTS Assay for Lipid Storage Modulators (AID 1519; calls by dose curve); details: Drosophila S3 cells, BODIPY lipid droplet/cell ratio, laser cytometry, cells loaded with oleic acid
# Procedure, shortened: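 Cells seeded at 5,000 per well were treated with compounds over a concentration series and loaded with oleic acid (400 uM, as added). Lipid droplet fluorescence (488 nm excitation, 500-530 nm channel) was read by laser-scanning cytometry and normalized to 20 uM Triacsin C.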
# [8] = target: Ubiquitin carboxyl-terminal hydrolase 1 (Homo sapiens) (UniProt O94782); experiment: Inhibitors of USP1/UAF1: Pilot qHTS (AID 504865; active = well fitted inhibition curve with a large enough effect;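 also: rhodamine fluorescence freed from ubiquitin-rhodamine substrate followed over time; top concentration of the series differs between compounds; nearly all actives have a fitted effect of over 35% in size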)
# Procedure, shortened: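 Enzyme-free wells gave the negative control, while test wells held 1nM USP1/UAF1 preincubated with compound for 15 min at room temperature. Ub-Rho at 150nM final started the reaction, and fluorescence at 480/540 nm was recorded kinetically.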
# [9] = target: Glucocorticoid receptor (Homo sapiens) (UniProt P04150); experiment: GR-GFP Redistribution (AID 450;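 active = compounds whose dose series gives a full or clear partial fitted curve of increased nuclear translocation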; also: potency is read from the fitted curve at half-maximal effect); details: U2OS GR-GFP nuclear translocation, laser cytometry, 2 h
# [10] = target: Glucocorticoid receptor (Homo sapiens) (UniProt P04150); experiment: GR-EFC Redistribution (AID 451; calls by dose curve; also: potency is read from the fitted curve at half-maximal effect); details: CHO-K1 GR-EFC translocation, beta-gal luminescence, 2 h
# Procedure, shortened: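 CHO-K1 cells expressing nuclear EA and GR-ED fragments of b-gal; compounds titrated up to 46 uM final, 2 h at 37 C. GR nuclear translocation read as complemented b-gal luminescence after 1 h RT detection.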
# [11] = measured here: cell count channel max response
# [12] = measured here: lipid channel max response
# Chain of Glucocorticoid receptor (Homo sapiens) (P04150 whole entry, looked up, the tested form may be a part): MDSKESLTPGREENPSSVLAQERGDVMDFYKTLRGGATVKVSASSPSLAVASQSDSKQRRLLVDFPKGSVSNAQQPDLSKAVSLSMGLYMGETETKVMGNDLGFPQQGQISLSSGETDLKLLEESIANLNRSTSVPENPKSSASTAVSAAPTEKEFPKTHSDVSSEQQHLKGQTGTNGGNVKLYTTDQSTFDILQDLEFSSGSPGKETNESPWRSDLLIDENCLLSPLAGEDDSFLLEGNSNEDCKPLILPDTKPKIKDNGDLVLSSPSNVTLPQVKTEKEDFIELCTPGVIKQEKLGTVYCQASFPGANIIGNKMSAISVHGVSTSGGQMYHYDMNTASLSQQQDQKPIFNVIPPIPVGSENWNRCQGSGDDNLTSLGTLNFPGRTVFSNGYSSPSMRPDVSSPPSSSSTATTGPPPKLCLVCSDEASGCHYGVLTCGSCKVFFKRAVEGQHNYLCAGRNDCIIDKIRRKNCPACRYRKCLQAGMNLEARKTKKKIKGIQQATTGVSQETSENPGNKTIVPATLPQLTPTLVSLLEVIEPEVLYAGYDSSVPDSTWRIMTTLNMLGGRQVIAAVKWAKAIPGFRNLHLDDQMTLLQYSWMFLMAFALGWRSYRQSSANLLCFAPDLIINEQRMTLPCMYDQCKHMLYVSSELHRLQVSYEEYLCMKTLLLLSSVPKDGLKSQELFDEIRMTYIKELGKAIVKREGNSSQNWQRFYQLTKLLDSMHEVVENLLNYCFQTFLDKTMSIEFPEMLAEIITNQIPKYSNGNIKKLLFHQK
# Chain of Ubiquitin carboxyl-terminal hydrolase 1 (Homo sapiens) (O94782 whole entry, looked up): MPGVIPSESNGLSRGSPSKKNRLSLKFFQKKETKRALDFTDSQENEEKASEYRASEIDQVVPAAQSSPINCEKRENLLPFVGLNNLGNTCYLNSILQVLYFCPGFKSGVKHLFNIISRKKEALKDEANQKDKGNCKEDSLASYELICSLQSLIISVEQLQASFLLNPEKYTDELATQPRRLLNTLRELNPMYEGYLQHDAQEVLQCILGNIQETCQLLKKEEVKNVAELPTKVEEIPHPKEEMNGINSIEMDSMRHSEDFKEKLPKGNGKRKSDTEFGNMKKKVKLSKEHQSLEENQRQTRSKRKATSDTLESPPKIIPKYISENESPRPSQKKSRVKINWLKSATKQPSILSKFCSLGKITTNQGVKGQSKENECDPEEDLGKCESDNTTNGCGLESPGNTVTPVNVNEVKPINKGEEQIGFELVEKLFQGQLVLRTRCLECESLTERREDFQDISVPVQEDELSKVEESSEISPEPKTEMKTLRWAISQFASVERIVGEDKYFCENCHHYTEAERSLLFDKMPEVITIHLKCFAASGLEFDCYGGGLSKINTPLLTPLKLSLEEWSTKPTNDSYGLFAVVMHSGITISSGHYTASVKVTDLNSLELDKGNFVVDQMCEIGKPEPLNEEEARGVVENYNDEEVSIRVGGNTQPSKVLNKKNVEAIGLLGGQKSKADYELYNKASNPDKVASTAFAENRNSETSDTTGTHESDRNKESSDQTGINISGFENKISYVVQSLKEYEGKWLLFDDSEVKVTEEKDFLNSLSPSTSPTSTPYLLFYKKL
# Chain of 3',5'-cyclic-AMP phosphodiesterase 4B (Homo sapiens) (Q07343 whole entry, looked up): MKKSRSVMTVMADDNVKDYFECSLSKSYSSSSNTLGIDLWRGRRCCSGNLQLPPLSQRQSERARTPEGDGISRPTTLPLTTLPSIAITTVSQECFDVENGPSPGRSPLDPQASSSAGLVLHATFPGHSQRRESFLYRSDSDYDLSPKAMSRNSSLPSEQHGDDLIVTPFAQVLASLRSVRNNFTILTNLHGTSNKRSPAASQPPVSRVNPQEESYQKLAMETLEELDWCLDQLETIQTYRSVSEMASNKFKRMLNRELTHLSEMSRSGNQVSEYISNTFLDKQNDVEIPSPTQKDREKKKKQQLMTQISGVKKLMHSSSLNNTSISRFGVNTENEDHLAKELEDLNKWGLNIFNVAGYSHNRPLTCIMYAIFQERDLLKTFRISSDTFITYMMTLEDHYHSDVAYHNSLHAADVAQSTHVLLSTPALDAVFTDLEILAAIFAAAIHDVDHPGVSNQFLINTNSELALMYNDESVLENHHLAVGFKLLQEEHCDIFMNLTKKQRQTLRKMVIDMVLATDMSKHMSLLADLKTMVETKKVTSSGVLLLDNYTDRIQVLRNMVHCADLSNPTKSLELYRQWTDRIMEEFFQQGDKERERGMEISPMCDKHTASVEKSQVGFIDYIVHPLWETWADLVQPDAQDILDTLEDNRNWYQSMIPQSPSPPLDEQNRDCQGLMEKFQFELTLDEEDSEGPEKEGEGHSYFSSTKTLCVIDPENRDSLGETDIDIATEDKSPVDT
# Chain of Cytochrome P450 1A2 (Homo sapiens) (P05177 whole entry, looked up): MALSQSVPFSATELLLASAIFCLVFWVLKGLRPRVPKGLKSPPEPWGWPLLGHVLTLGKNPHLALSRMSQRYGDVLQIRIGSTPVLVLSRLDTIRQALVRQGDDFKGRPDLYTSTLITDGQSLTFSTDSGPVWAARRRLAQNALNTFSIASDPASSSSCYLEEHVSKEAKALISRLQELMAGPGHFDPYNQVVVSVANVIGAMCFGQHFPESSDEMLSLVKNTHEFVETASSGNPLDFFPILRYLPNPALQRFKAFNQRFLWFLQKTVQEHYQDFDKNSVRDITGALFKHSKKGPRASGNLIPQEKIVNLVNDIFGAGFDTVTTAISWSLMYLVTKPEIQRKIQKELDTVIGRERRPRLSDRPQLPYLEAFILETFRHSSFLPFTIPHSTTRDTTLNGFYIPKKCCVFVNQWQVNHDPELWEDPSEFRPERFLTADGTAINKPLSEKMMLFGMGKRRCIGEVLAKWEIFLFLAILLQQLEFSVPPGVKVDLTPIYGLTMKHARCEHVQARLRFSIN
SMILES,outcome [1],Potency [2],"activity change, negative = inhibition [3]",outcome [4],Potency [5],outcome [6],"activity change, negative = inhibition ([7]; at 25.7 µM (top of the series))","max response [7, 11]","max response [7, 12]",Potency [8],Potency [9],Potency [10],"activity change, negative = inhibition ([7]; at 57.5 µM (top of the series))"
CC1(C)S[C@@H]2[C@H](NC(=O)C(N)c3ccccc3)C(=O)N2[C@H]1C(=O)O (stereo partly drawn),inactive,inactive,-1.78% (inactive),inactive,inactive,inactive,-0.37% (inactive),8.14%,6.97%,inactive,,,
CC(=O)N[C@H](CS)C(=O)O,inactive,inactive,-2.14% [at 38 µM] (inactive),inactive,inactive,inactive,,2.82%,18.6%,inactive,> 46 µM (inactive),> 46 µM (inactive),4.08% (inactive)
CCC(=O)O[C@@]1(C(=O)CCl)[C@@H](C)C[C@@H]2[C@H]3CCC4=CC(=O)C=C[C@@]4(C)[C@]3(F)[C@@H](O)C[C@@]21C,inactive,inactive,-1.76% (inactive),inactive,inactive,inactive,-3.93% (inactive),-18.1%,-15.8%,,0.000621 µM (active),< 5.9e-06 µM (active),
CC(C)(CO)[C@H](O)C(=O)NCCCO,inactive,inactive,9.07% (inactive),inactive,inactive,inactive,-3.05% (inactive),-6.65%,-8.62%,inactive,,,
